Data on 40 sequences can be found in the OligoGym collection.
Note: reference of the scale not given here.

In the first test the target is WDR33. The test is described as follows: pooled miR-30 sensor sort-seq; sequence = guide strand. As to conditions: shRNA.
With TAGTATGGTCATTTGAGCCTGA, the sensor-assay potency score (higher = more potent) is 0.248.
On to TTTACTTCCTGAAACAACTAAC, for which the sensor-assay potency score (higher = more potent) was -1.04.
TTCAATTTTAAGTTGCTCCAGA: the sensor-assay potency score (higher = more potent) worked out at 0.632.
Sequence TTGAGGACCAGAACTACCTTGT showed a sensor-assay potency score (higher = more potent) of 0.395.
TAGATTATATCGATCTCGCATT: the sensor-assay potency score (higher = more potent) is -0.783.
Still for that read-out and setting: the same measure for TTTATTTTGCATCCAAGCCTGC: -0.562; for TTGTAGTCTATGGTTTTTCGGT: -0.753; for TTAGATTATATCGATCTCGCAT: 0.262.

A further test concerns the target WDR34. The test is described as above. The note with it: shRNA.
ATCTGCTGCTGCTCGGTCCAGT: the sensor-assay potency score (higher = more potent) is -0.627.
With TTTCTGGAGATCAAACAGCTGC, the sensor-assay potency score (higher = more potent) is -0.424.
In the case of ATACTTGAGGGAGAGCTGCAGC, the sensor-assay potency score (higher = more potent) was -0.787.
Regarding TTTGCTTGATCAAAACTGTGGG, the sensor-assay potency score (higher = more potent) was determined as 0.652.
Turning to TTGAGGGAGAGCTGCAGCGAAG, the sensor-assay potency score (higher = more potent) was -1.68.
As to TTGAACTCCAGACAGTAGACAG, the sensor-assay potency score (higher = more potent) is -1.12.
For TTCTTGAGCTTGGTGCTCCGTG, the sensor-assay potency score (higher = more potent) is -0.384.
Take TGCTTGATCAAAACTGTGGGTT: the sensor-assay potency score (higher = more potent) was -0.0783.
Turning to AATTCTTGTTCAGCTCTCGGAT, the sensor-assay potency score (higher = more potent) was -0.793.
As to TTGCTTGATCAAAACTGTGGGT, the sensor-assay potency score (higher = more potent) is -0.138.
In the case of ATACAGACAAGACACCATCTGC, the sensor-assay potency score (higher = more potent) was -0.609.
The same measure, in the same setting: the value for TTAAGCGTGCTCCAGTCCCCAT was -1.36.

Another test concerns the target WDR38. The test is described as above. The note with it: shRNA.
Consider TAGTCTGATCGGCAGCTCCAGA, for which the sensor-assay potency score (higher = more potent) is -1.14.
Turning to TTGACGTCTAGTCTGATCGGCA, the sensor-assay potency score (higher = more potent) was -0.321.
Take TTCTGAGCCTGTGAGCAGCATC: the sensor-assay potency score (higher = more potent) is -1.23.
As for TGAGCCTGTGAGCAGCATCTGG, the sensor-assay potency score (higher = more potent) is -1.58.
As for TTTGACGTCTAGTCTGATCGGC, the sensor-assay potency score (higher = more potent) is 1.06.
Consider TGACCGTCTCCACACTCCGTTG, for which the sensor-assay potency score (higher = more potent) is -1.74.
The same measure, in the same setting: the value for TTGACCATGCGGGAATAGCCGG was -1.06.
As to TTCAGTTGGATAAGCAGGCTGC, the sensor-assay potency score (higher = more potent) is -0.0722.
Consider TTTCCTGTGTTGCAGTCCCAGA, for which the sensor-assay potency score (higher = more potent) is -1.04.
The same measure, in the same setting: the value for TTTCACTCTCCGCACGGCCAGC was -1.51.
Still for that read-out and setting: the same measure for ATATTTGACGTCTAGTCTGATC: -0.981.
Consider TTGGTGACCCTTCAGGACCCGC, for which the sensor-assay potency score (higher = more potent) was -1.34.

A further test concerns the target WDR59. Described as above. As to conditions: shRNA.
In the case of TTCACCAGCATCTTGACACGAT, the sensor-assay potency score (higher = more potent) came to 0.208.
As for TAGACAACACACAAAGCGCAGC, the sensor-assay potency score (higher = more potent) was -0.806.
Still for that read-out and setting: the value for ATAGACAACACACAAAGCGCAG was -1.07; that for TAACCTGCTCCGCAGAACCTGG was -1.45; that for TAAAGCTAGGATATCGACTATG was -0.97.
Consider TTAGCTTTCATGGTGGATGTGA, for which the sensor-assay potency score (higher = more potent) turned out to be 0.497.
As for TTCAGCTCGCTTCTCTCTCAGA, the sensor-assay potency score (higher = more potent) was -0.891.
The sequence TAACACTGTAACACTGGCCCTG yielded a sensor-assay potency score (higher = more potent) of 0.0657.
